Measured values as given in ChEMBL document CHEMBL2218924, “A broad activity screen in support of a chemogenomic map for kinase signalling research and drug discovery” (Biochem J, 2013).

molecular target: T1, Dual specificity mitogen-activated protein kinase kinase 6 (Homo sapiens) (UniProt P52564); settings: at 10 µM
T1 sequence (whole entry): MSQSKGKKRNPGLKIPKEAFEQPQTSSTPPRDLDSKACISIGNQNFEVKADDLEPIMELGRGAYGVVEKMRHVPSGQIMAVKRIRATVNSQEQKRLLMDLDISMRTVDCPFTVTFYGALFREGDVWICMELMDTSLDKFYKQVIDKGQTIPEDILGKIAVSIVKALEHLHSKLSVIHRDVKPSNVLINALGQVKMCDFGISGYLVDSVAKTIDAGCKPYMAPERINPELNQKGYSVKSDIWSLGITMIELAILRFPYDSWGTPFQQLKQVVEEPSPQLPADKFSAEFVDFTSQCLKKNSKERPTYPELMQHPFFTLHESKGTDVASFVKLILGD

Compared with `CCn1cnc2c(Nc3cccc(Cl)c3)nc(N[C@@H]3CCCC[C@@H]3N)nc21`, `CC(C)[C@H](CO)Nc1nc(Nc2cccc(Cl)c2)c2ncn(C(C)C)c2n1` is lower in residual activity: 78% for the first, 64% for the second.

Going from `O=[N+]([O-])/C=C/c1ccc2c(c1)OCO2` to `COc1ccc2c(c[n+](C)c3c4cc5c(cc4ccc23)OCO5)c1OC`, the residual activity rises from 103% to 130%.

First: O=C1c2ccccc2-c2nc3nnnn3nc21
Second: COc1cc(OC)c(/C=C2\C(=O)Nc3ccccc32)c(OC)c1
The residual activity of the first is higher: 116% for the first, 87% for the second.

Compared with `N/C(=N\[N+](=O)[O-])N/N=C\c1ccc(-c2cccc([N+](=O)[O-])c2)o1`, `COc1cc2ncnc(Nc3ccc(OCc4ccccc4)cc3)c2cc1OC` is higher in residual activity: 83% for the first, 87% for the second.

Going from `C[S+]([O-])c1ccc(-c2nc(-c3ccc(F)cc3)c(-c3ccncc3)[nH]2)cc1` (centres undefined) to `O=c1[nH]c2ccccc2n1C1CCN(Cc2ccc(-c3nc4cc5[nH]cnc5cc4nc3-c3ccccc3)cc2)CC1`, the residual activity rises from 3% to 90%.

Compared with `O=C1NC(=O)c2c1c1c3ccccc3n3c1c1c2c2ccccc2n1C1CCC3O1`, `O=C1Nc2ccc3ncsc3c2/C1=C/c1c[nH]cn1` is lower in residual activity: 10% for the first, 1% for the second.

With `CC(C)(C)c1cc(C=C(C#N)C#N)cc(Br)c1O` the residual activity was 115%.

molecular target: T2, Dual specificity mitogen-activated protein kinase kinase 7 (Homo sapiens) (UniProt O14733); settings: at 1 µM
T2 sequence (whole entry): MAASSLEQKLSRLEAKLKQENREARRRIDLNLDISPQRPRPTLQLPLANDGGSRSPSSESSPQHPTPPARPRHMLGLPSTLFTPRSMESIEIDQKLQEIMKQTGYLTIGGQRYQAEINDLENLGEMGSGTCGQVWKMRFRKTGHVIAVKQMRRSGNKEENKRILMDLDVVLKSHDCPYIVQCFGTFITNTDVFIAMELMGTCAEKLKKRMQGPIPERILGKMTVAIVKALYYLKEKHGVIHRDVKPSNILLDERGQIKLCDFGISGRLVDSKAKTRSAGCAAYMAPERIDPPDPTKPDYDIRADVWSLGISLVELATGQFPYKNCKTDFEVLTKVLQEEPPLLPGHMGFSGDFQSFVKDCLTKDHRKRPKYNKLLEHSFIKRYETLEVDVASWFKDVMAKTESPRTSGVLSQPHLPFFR

Compared with `CCn1cnc2c(Nc3cccc(Cl)c3)nc(N[C@@H]3CCCC[C@@H]3N)nc21`, `CC(C)[C@H](CO)Nc1nc(Nc2cccc(Cl)c2)c2ncn(C(C)C)c2n1` is lower in residual activity: 86% for the first, 75% for the second.

First: O=[N+]([O-])/C=C/c1ccc2c(c1)OCO2
Second: COc1ccc2c(c[n+](C)c3c4cc5c(cc4ccc23)OCO5)c1OC
The residual activity of the first is higher: 112% for the first, 110% for the second.

Compared with `O=C1c2ccccc2-c2nc3nnnn3nc21`, `COc1cc(OC)c(/C=C2\C(=O)Nc3ccccc32)c(OC)c1` is higher in residual activity: 66% for the first, 98% for the second.

First: C[S+]([O-])c1ccc(-c2nc(-c3ccc(F)cc3)c(-c3ccncc3)[nH]2)cc1 (centres undefined)
Second: O=c1[nH]c2ccccc2n1C1CCN(Cc2ccc(-c3nc4cc5[nH]cnc5cc4nc3-c3ccccc3)cc2)CC1
The residual activity of the first is lower: 86% for the first, 112% for the second.

Going from `COc1cc2ncnc(Nc3ccc(OCc4ccccc4)cc3)c2cc1OC` to `COC(=O)[C@@]1(O)C[C@H]2O[C@]1(C)n1c3ccccc3c3c4c(c5c6ccccc6n2c5c31)C(=O)NC4`, the residual activity falls from 102% to 7%.

First: O=C1NC(=O)c2c1c1c3ccccc3n3c1c1c2c2ccccc2n1C1CCC3O1
Second: O=C1Nc2ccc3ncsc3c2/C1=C/c1c[nH]cn1
The residual activity of the first is higher: 100% for the first, 43% for the second.

`COc1ccc2c(c1)/C(=C/c1cnc[nH]1)C(=O)N2` gave a residual activity of 71%.

molecular target: T2, Dual specificity mitogen-activated protein kinase kinase 7 (Homo sapiens); settings: at 10 µM

Compared with `CCn1cnc2c(Nc3cccc(Cl)c3)nc(N[C@@H]3CCCC[C@@H]3N)nc21`, `O=c1[nH]c2ccccc2n1C1CCN(Cc2ccc(-c3nc4cc5[nH]cnc5cc4nc3-c3ccccc3)cc2)CC1` is higher in residual activity: 91% for the first, 112% for the second.

Compared with `O=[N+]([O-])/C=C/c1ccc2c(c1)OCO2`, `COc1ccc2c(c[n+](C)c3c4cc5c(cc4ccc23)OCO5)c1OC` is lower in residual activity: 84% for the first, 71% for the second.

First: O=C1c2ccccc2-c2nc3nnnn3nc21
Second: COc1cc(OC)c(/C=C2\C(=O)Nc3ccccc32)c(OC)c1
The residual activity of the first is lower: 39% for the first, 96% for the second.

Going from `C[S+]([O-])c1ccc(-c2nc(-c3ccc(F)cc3)c(-c3ccncc3)[nH]2)cc1` (centres undefined) to `COc1cc2ncnc(Nc3ccc(OCc4ccccc4)cc3)c2cc1OC`, the residual activity rises from 68% to 85%.

Compared with `O=C1NC(=O)c2c1c1c3ccccc3n3c1c1c2c2ccccc2n1C1CCC3O1`, `COC(=O)[C@@]1(O)C[C@H]2O[C@]1(C)n1c3ccccc3c3c4c(c5c6ccccc6n2c5c31)C(=O)NC4` is lower in residual activity: 98% for the first, 0% for the second.

Compared with `CC(C)(C)c1cc(C=C(C#N)C#N)cc(Br)c1O`, `COc1ccc2c(c1)/C(=C/c1cnc[nH]1)C(=O)N2` is lower in residual activity: 102% for the first, 16% for the second.

With `O=C1Nc2ccc3ncsc3c2/C1=C/c1c[nH]cn1` the residual activity was 12%.
